High-throughput results deposited in PubChem BioAssay by National Center for Advancing Translational Sciences (NCATS).
SMN2 splice up = enhancers of SMN2 splice variant expression. HEK293 SMN2-luciferase splicing reporter, luminescence, 30-36 h. Potency, µM (top dose mostly 46.1 µM), for the others: at the top dose activity change, positive = activation, actives largely listed as activators. 210,000 tested, 2.8% active. AID 1458; note: % of control where 0% means no effect; nearly all actives have a fitted effect of over 55% in size
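HEK293 cells carry an SMN2 […]–luciferase reporter in which exon 7 inclusion puts luciferase in frame. Cells were plated 10-12 h before compound addition, then incubated 30-36 h at 37C. ONE-Glo luminescence was read; sodium butyrate at 4.5 mM final served as control.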
FLuc counter = firefly luciferase modulation, counter-screen for miR-21 project. purified FLuc, Km substrates, luminescence inhibition. Potency, µM (titrated, usually from 57.5 µM), inactives show at the highest dose activity change, negative = inhibition, usual class: inhibitors. 360,000 tested, 6.9% active;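 note: plate controls were vehicle for no effect and reference inhibitor for full effect; nearly all actives have a fitted effect of over 55% in size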
Target sequence (P08659 whole entry, looked up): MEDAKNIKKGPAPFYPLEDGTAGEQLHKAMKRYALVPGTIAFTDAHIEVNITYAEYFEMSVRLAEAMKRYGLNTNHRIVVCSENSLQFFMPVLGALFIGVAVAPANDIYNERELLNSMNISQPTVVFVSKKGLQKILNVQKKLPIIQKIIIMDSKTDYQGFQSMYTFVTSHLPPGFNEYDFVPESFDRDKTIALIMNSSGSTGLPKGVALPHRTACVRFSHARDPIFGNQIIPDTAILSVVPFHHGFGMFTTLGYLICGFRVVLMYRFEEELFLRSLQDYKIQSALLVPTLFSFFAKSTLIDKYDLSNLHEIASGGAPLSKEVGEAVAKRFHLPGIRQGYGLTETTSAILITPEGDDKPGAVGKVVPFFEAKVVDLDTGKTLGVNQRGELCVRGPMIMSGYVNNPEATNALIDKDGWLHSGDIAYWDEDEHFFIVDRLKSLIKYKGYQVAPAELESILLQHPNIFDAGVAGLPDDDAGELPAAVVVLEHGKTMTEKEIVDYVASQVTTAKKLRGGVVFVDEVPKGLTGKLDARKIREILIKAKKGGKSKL
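Purified P. pyralis luciferase, 10 nM final, with Km-level 10 uM D-luciferin and 10 uM ATP in 50 mM Tris acetate pH 7.5, 10 mM Mg acetate, 0.01% Tween-20, 0.05% BSA; 6-point qHTS titration about 60 µM downward; luminescence read.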
NPC1 promoter act = NPC1 promoter activation | Potency, µM (doses to about 9.22 µM), without a hit: top-dose activation, hits mostly activators | 320,000 tested, 2.4% active | Huh7 NPC1 promoter luciferase reporter, 24 h; note: % of control where 0% means no effect; nearly all actives have a fitted effect of over 60% in size
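Stably transfected Huh7 (NPC1 promoter→luciferase), 1500 cells/well in Opti-MEM + 10% FBS, 2 h settle, then compound 24 h at 37 °C. Luminescence after 10 min with Amplite reagent.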
ELG1 repair inh = ELG1-dependent DNA repair inhibition | HEK293T ELG1-luciferase reporter, luminescence, 16 h; DNA damage induced by 5-fluorouridine | Potency, µM (series often up to 46.1 µM), for the others: at the top dose activity change, negative = inhibition, most hits filed as inhibitors | 330,000 tested, 2.3% active | AID 504467; note: % is set by controls: 0 for no effect and ±100 for the full control effect; nearly all actives have a fitted effect of over 55% in size
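Overnight (16 hr) co-exposure of 2,000 cells/well to 5-fluorouridine and compound at 37 °C preceded detection. Luciferase was quantified via ONE-Glo luminescence; loss of signal denotes inhibition.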
Rab9 prom act = activators of Rab9 promoter; Huh7 Rab9 promoter-luciferase reporter, luminescence, 24 h; AID 485297; 320,000 tested, 2.8% active; Potency, µM (series often up to 9.22 µM), without a hit: top-dose activation, negative = inhibition, actives largely listed as activators; note: % of control where 0% means no effect; nearly all actives have a fitted effect of over 60% in size
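Quantitative HTS format; Huh7 Rab9-luciferase reporter cells (1500/well) receive compound 2 h post-plating, incubate 24 h at 37 °C, then get luciferase reagent for 10 min before luminescence reading.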
ELG1 genotox = inducers of genotoxicity in HEK293T ELG1-luciferase cells | HEK293T ELG1-luciferase reporter, luminescence, 16 h | Potency, µM (highest dose often 46 µM), for inactives: at the top dose activity change, positive = activation, most hits filed as activators | 330,000 tested, 1.3% active | AID 504466; note: % of control where 0% means no effect; nearly all actives have a fitted effect of over 60% in size
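Luminescence read-out: rising ELG1-luciferase signal, reflecting elevated ELG1 protein under genetic stress, flags genotoxic compounds. Cells were treated for 16 hr at 37 °C before ONE-Glo detection.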
* hit, by the source's call; ? = inconclusive; . = no result given; [ ] = dose if it differs, or a comment. In the library only some 9.2% were active in any assay of this set; here they are far more common. Calls come from the whole dose curve; as a rule, active = well fitted curve in the direction sought with a large enough effect; inconclusive = small, poorly fitted or top-dose-only effect, or another doubt; inactive = no such curve, though single readings can be large; an effect the other way counts as inactive or inconclusive. Potency is the fitted concentration of half-maximal effect.

SMILES	SMN2 splice up	FLuc counter	NPC1 promoter act	ELG1 repair inh	Rab9 prom act	ELG1 genotox
COC(=O)c1ccc(C(NC(=O)OCc2ccccc2)/C(F)=C/[C@@H](C)C(=O)NCCc2c[nH]c3ccc(OC)cc23)cc1 (stereo not given in full)	-8%	.	.	.	.	.
CCOc1ccc(CCNC(=O)c2ccc3[nH]c(C)c(C)c3c2)cc1	.	-19%	.	.	.	.
COc1cc(-c2noc(C)c2C#CC2(N)CCCCC2)cc(OC)c1OC	.	1%	1%	?	4%	5%
O=C(Cc1cccs1)NCc1cccc(F)c1	.	-17%	16%	?	?	?
O=S(=O)(Cc1ccccc1)Nc1ccc(F)cc1	.	-1%	-3%	-8%	4%	-2%
O=C(Nc1ccc(C(=O)N2CCN(c3ccc(F)cc3)CC2)cc1)c1nsc2ccccc12	.	7.6µM*	.	.	.	.
Nc1ccc(C#Cc2ccc3c(=O)c4ccccc4oc3c2)cc1	.	?	2.2µM*	?	3.5µM*	?
O=C(Nc1cc(Cl)ccn1)C1CCN(S(=O)(=O)c2cccs2)CC1	-83%	-1%	-11%	8.2µM*	-17%	-8%
N/C(=N/OC(=O)c1ccccc1F)c1nonc1N	11%	4.8µM*	13%	?	-2%	13%
COc1ccc(-n2nc3cc(C)c(NC(=O)C(C)C)cc3n2)cc1	2.8µM*	0.21µM*	0.32µM*	?	0.32µM*	?
CN1CCN(CCCN)CC1	-4%[9.22 µM]	.	.	.	.	.
CCCCCCc1cc2cc(S(=O)(=O)c3ccc(F)c(Cl)c3)c(=O)oc2cc1O	-48%	0%	-6%	?	-9%	-5%
O=C(OCC(=O)N1CCc2ccccc21)c1ccccc1F	.	4.8µM*	3%	17%	4%	12%
CC1=C(C(=O)OCCc2ccccc2)C(c2ccsc2)NC(=O)N1C (stereo not given)	-56%	-4%	-4%	-19%	-1%	4%
Cc1cc(C(=O)CSc2nc(N)cc(N)n2)c(C)n1-c1cccc(C(F)(F)F)c1	-30%	1%	-1%	-11%	-5%	-1%
COc1cccc(C(=O)NNC(=O)c2ccccc2)c1	.	?	2.5µM*	?	3.5µM*	12µM*
CCN(CC(=O)Nc1ccccc1C(=O)Nc1ccccc1)Cc1nc2ccccc2c(=O)[nH]1	13%	1%	-3%	10µM*	-4%	-12%
Nc1[nH]n2c(=O)cc(-c3ccccc3)nc2c1N=Nc1ccc2c(c1)OCO2	.	5.4µM*	-6%	5%	-8%	-2%
CCOC(=O)C1CCN(C(=O)C2CCN(C3=NS(=O)(=O)C(c4ccc(C)c(C)c4)=C3C)CC2)CC1	-3%	1%	.	.	.	.
COc1ccc(C(=O)N=c2sc3c(C)ccc(OC)c3n2C)cc1OC	.	2.7µM*	1.6µM*	?	1.8µM*	-3%
COC(=O)c1cccc(-c2noc(-c3ccccc3F)n2)c1	.	1.7µM*	?	?	0.28µM*	?
Cc1cccc2nc(-c3ccco3)c(Nc3ccccc3)n12	-52%	?	-1%	?	-1%	-8%
O=c1[nH]c2cc3c(cc2cc1CN(Cc1nnnn1C1CCCC1)C1CCCC1)OCCO3	3%	-16%	-3%	13µM*	-2%	8%
CCOc1cc(N(CC)CC)ccc1/C=C(/C#N)c1nc2ccccc2[nH]1	-47%	9.5µM*	5%	?	?	0%
CCn1nc(C)cc1C(=O)Sc1ccc(C)cc1	.	17µM*	-1%	0%	-4%	0%
SMILES	SMN2 splice up	FLuc counter	NPC1 promoter act	ELG1 repair inh	Rab9 prom act	ELG1 genotox
COc1ccc(/C=C/C(=O)c2ccccc2)c(OC)c1	?	2.4µM*	3.2µM*	?	1.8µM*	?
O=C(CSc1ccc(-c2ccc(Cl)cc2)nn1)N1CCCc2ccccc21	-27%	15µM*	-2%	9%	4%	-4%
O=C(c1cc(-c2ccccc2)nc2ccccc12)N1N=C(C(F)F)CC1(O)C(F)F (stereo not given)	-1%	0%	24%	5%	-9%	0%
FC(F)(F)c1cnc(-c2cnc(-c3cccnc3)nc2)c(Cl)c1	13µM*	?	2.5µM*	?	4µM*	?
COCCN(C(=O)CCl)C(C(=O)NC1CCCCC1)c1ccccc1C (stereo not given)	?	1%	-13%	21µM*	-44%	-12%
Fc1ccccc1/C=C/c1ccc2ccccc2n1	0.89µM*	0.15µM*	4µM*	?	2.2µM*	0.33µM*
COc1ccc(S(=O)(=O)N2CCOCC2)cc1NC(=O)C1COc2ccccc2O1 (stereo not given)	.	1%	-4%	10µM*	0%	-8%
COc1ccc(Nc2nc3ccccc3nc2NS(=O)(=O)c2ccc(Cl)cc2)cc1OC	-7%	6.7µM*	.	.	.	.
CCOc1cccc(CNC(=O)c2ccc(N3CCCC3)c(NC(=O)NCc3ccc(F)cc3)c2)c1	.	1%	.	.	.	.
CCOC(=O)c1ccc(NS(=O)(=O)c2ccc3[nH]c4c(c3c2)CCCCC4)cc1	.	-13%	.	.	.	.
Cc1ccccc1OCC(=O)Nc1nc2ccccc2[nH]1	18µM*	3.4µM*	?	?	2.2µM*	24%
CC(=O)Nc1ccc(S(=O)(=O)N2CCN(S(=O)(=O)c3ccc(F)c(F)c3F)CC2)cc1	.	0%	1%	-5%	-2%	3%
CC(=O)c1sc2nc(-c3ccco3)ccc2c1N	.	3.8µM*	?	?	?	21µM*
CCn1c(CNC(=O)c2ccc(OC)cc2)nnc1SCC(=O)Nc1ccc(OC)cc1	8%	-11%	.	.	.	.
CCOc1ccc(NC(N)=O)cc1	0%	15%	1%	10%	0%	5%
COc1cccc(CNC(=O)C2=C(C)C(=O)OC23CCN(C(C)=O)CC3)c1OC	.	3%	.	.	.	.
O=C1/C(=C/c2cccnc2)Oc2cc(OS(=O)(=O)c3ccc(Cl)cc3)ccc21	-62%	-3%	4%	15µM*	0%	3%
Cc1nn(CC(=O)N2CCN(c3cccc(Cl)c3)CC2)c(=O)c2c1sc1ccccc12	.	5%	.	.	.	.
CCNc1ccc(Br)cc(C(=O)/C=C/c2ccc(Cl)cc2)c1=O	-75%	-19%	1%	21µM*	0%	-9%
